Shown are actives, neighbours in structure and some others; about 2.8% of the full set was active somewhere.
Mito fusion yeast – mitochondrial division inhibition or fusion activation; AID 485298; Potency, µM (titrated, usually from 46.1 µM), most hits filed as activators; hit rate 0.23% among 320,000; S. cerevisiae fusion-defective mutant growth rescue, CellTiterGlo 48 h; note: nearly all actives have a fitted effect of over 45% in size
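Luminescent cell viability in 1536-well qHTS format served as the measure of rescued growth in ts fusion-mutant S. cerevisiae cultured on non-fermentable YPEG for 48 hours at 37C.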
HEK293 tox – cytotoxic in the GLP-1 receptor inverse agonist counter-screen | HEK293 cAMP-luciferase reporter cells, luminescence, 24 h | Potency, µM (series often up to 38.3 µM), actives largely listed as inhibitors | hit rate 0.13% among 410,000 | AID 624418;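 note: loss of luciferase light is scored as toxicity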
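Quantitative HTS format, 1536 wells, 200 cells/uL seeded. Compounds: 23 nL, 24 h, 37 °C. Detection: luciferase reagent, luminescence at 12 min RT; decreased signal taken as cytotoxic.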
BRCA1 expr up – increases BRCA1 expression. MCF7-BRCA1-FFLuc reporter, luminescence, 48 h; response scale: scaled: vehicle 0%, 10 µM genistein 100%. hit rate 1.1% among 380,000. Potency, µM (doses to about 46.1 µM), most hits filed as activators; note: nearly all actives have a fitted effect of over 80% in size
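Luminescence from a BRCA1-driven firefly luciferase in MCF7 cells was the read-out, taken 15 min after substrate addition following 48 h compound exposure at 37 °C. Data were normalized to a 10 microM genistein control and DMSO vehicle.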
GLP-1R inv ag – GLP-1 receptor (human) inverse agonism; hit rate 1.6% among 410,000; Potency, µM (series often up to 38.3 µM), actives largely listed as inhibitors; P43220; HEK293 GLP-1R CRE-luciferase, luminescence, 24 h; GLP-1R form is constitutively active; note: nearly all actives have a fitted effect of over 55% in size
Target sequence (P43220 whole entry, looked up): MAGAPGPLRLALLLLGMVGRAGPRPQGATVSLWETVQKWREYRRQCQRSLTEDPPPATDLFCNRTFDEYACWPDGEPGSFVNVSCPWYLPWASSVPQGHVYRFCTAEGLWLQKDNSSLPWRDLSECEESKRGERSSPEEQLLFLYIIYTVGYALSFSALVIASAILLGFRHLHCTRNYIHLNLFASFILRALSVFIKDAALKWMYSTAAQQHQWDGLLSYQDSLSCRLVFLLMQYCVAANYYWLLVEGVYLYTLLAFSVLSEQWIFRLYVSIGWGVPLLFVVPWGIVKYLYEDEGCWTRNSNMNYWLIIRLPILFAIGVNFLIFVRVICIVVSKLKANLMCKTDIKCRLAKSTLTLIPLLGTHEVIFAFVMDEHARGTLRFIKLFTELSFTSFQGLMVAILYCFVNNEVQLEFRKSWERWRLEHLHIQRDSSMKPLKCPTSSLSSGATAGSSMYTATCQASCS
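Cells are plated, allowed 12 hours at 37 deg C, then treated with compounds for 24 hr before luciferase detection reagent is added and luminescence is read after 12 min at room temperature. The HEK293 line carries constitutively active GLP-1R with a cAMP-responsive reporter.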
GLP1R ag – activates the human GLP-1 receptor; P43220; HEK293 GLP-1R CRE-luciferase, luminescence, 4-6 h; cells express a hypersensitive GLP-1R form; Potency, µM (doses to about 45.6 µM), actives largely listed as activators; hit rate 0.007% among 380,000
Of the large screens only hits and unclear results are named; the others gave an inactive call. Calls come from the whole dose curve; as a rule, active = well fitted curve in the direction sought with a large enough effect; inconclusive = small, poorly fitted or top-dose-only effect, or another doubt; inactive = no such curve, though single readings can be large; an effect the other way counts as inactive or inconclusive.

Cc1ccc(N(C(=O)c2nsc(Cl)c2Cl)C(C(=O)NC2CCCC2)c2ccc(O)cc2)cc1C (centres undefined)	GLP-1R inv ag inconclusive
CCCc1ccc2oc(C(=O)NCCc3cnn(C)c3)c(C)c2c1	BRCA1 expr up 8.91µM, GLP-1R inv ag inconclusive
CCc1cccc(CC)c1NC(=O)C1CSC2(C)CCC(=O)N12 (centres undefined)	none
COc1ccc(CCC(=O)Nc2ccc(OC)c(S(=O)(=O)N3CCCCC3)c2)cc1OC	none
Fc1cc(Br)ccc1COc1ccc(-c2nnco2)cc1	BRCA1 expr up 6.3µM
COc1ccc(/C=C/c2nc(S(=O)(=O)c3ccccc3)c(N(C)C)o2)cc1OC	none
CCOC(=O)Cc1ccc(NC(=O)N2CCc3c(sc4c3CCCC4)C2c2ccc(F)cc2)cc1 (centres undefined)	GLP-1R inv ag 3.98µM (no result: Mito fusion yeast, BRCA1 expr up, GLP1R ag)
Oc1ccc(/C=N/N2CCN(c3ccccn3)CC2)cc1	none
COc1cccc2c1C(=O)c1c(O)c3c(c(O)c1C2=O)C[C@@](O)(C(=O)CO)C[C@@H]3OC1CC(N)C(O)C(C)O1 (some centres undefined)	HEK293 tox inconclusive, GLP-1R inv ag 4.5µM (no result: Mito fusion yeast)
COc1ccc(OCCCC(=O)Nc2cc(S(=O)(=O)N3CCCCC3)ccc2OC)cc1	none
CN1/C(=C\C(=O)Nc2ccc(F)cc2)C(C)(C)c2ccccc21	Mito fusion yeast 10µM, GLP-1R inv ag inconclusive
CCn1c(SCC(=O)Nc2oc(-c3ccccc3)c(-c3ccccc3)c2C#N)nnc1-c1ccco1	GLP-1R inv ag inconclusive
CCc1ccc(OCC(=O)NC(NC(=S)Nc2ccc(C)cc2C)C(Cl)(Cl)Cl)cc1 (centres undefined)	HEK293 tox inconclusive, GLP-1R inv ag 5.01µM
O=C(Nc1cccc(Cl)c1)Nc1csc([N+](=O)[O-])c1	HEK293 tox inconclusive, GLP-1R inv ag 6.3µM
CC1(C(=O)NCc2ccc(F)c(F)c2)Cc2c(-c3ccccc3)ccnc2O1 (centres undefined)	GLP-1R inv ag inconclusive (no result: Mito fusion yeast)
C#Cc1cccc(NC(=O)c2ccc(Cl)cc2Cl)c1	BRCA1 expr up 1.78µM, GLP-1R inv ag inconclusive
CCSc1nc2ccccc2c(=O)n1C1CCOC(C)(C)C1 (centres undefined)	GLP-1R inv ag inconclusive
O=C(NCCc1ccccc1Cl)c1ccc2c(c1)nc1n2CCCCC1	GLP-1R inv ag 13µM (no result: Mito fusion yeast, BRCA1 expr up, GLP1R ag)
CCN(Cc1ccccc1)S(=O)(=O)c1cc(C(=O)NC2CCCCCC2)ccc1OC	GLP-1R inv ag 2.24µM
CN1/C(=C\C(=O)Nc2ccc(Br)cc2)C(C)(C)c2ccccc21	GLP-1R inv ag inconclusive
CC(C(=O)NCCC1=CCCCC1)c1ccc([N+](=O)[O-])cc1 (centres undefined)	GLP-1R inv ag 10µM
Cc1ccc(NC(=O)C2CC(=O)N(Cc3ccccc3)C2)cc1S(=O)(=O)N1CCCCCC1 (centres undefined)	HEK293 tox inconclusive, GLP-1R inv ag inconclusive
CSc1cnc2c(=O)n(C)c(=O)[nH]c2n1	none
CCOc1ccc(C(=O)C(C)OC(=O)C2CCN(c3ccc(C(F)(F)F)cn3)CC2)cc1 (centres undefined)	GLP-1R inv ag 8.9µM
Cc1nc2c(ccc3nc(NC(=O)Cc4ccccc4)sc32)s1	Mito fusion yeast 11µM, GLP-1R inv ag inconclusive
COc1ccc(NC(=O)COC(=O)COc2ccc(Br)cc2)cc1	none
O=C(Cc1ccc(F)cc1)c1ccc(O)cc1O	BRCA1 expr up 13µM
COc1ccc(C(=O)CSc2nnc(CNc3ccc(C)cc3C)n2Cc2ccco2)cc1	none
Cc1nn(-c2ccccc2)c(Cl)c1/C=N/NC(=O)c1ccccc1F	BRCA1 expr up 11µM
COc1ccc(-c2nnc(SCc3ccccn3)n2C)cc1	BRCA1 expr up 13µM
COc1ccccc1NC(=O)Nc1nc(CC(=O)Nc2cc(F)ccc2F)cs1	HEK293 tox inconclusive, GLP-1R inv ag 5.6µM
CC1(C(=O)Nc2ccc(F)c(Cl)c2)Cc2c(-c3cccc(C(F)(F)F)c3)ccnc2O1 (centres undefined)	GLP-1R inv ag inconclusive (no result: Mito fusion yeast)
CCOC(CCNC(=O)c1cn(C)c(=O)c2c1c1ccccc1n2C)OCC	none
COc1ccccc1NC(=O)CCCCCN1C(=O)c2cccc([N+](=O)[O-])c2C1=O	none
Cc1ccc(S(C)(=O)=O)cc1C(=O)Nc1ccc(S(=O)(=O)Nc2nccs2)cc1	none
O=C(NCCCn1cccn1)c1cc(COc2ccccc2)on1	BRCA1 expr up 11µM (no result: Mito fusion yeast)
Cc1ccc(NC(=S)NC(NC(=O)c2ccccc2C)C(Cl)(Cl)Cl)c(C)c1 (centres undefined)	HEK293 tox inconclusive, GLP-1R inv ag 5.62µM
C(=N\N1CCN(c2ccccn2)CC1)/c1ccccn1	BRCA1 expr up 11.2µM
O=[N+]([O-])c1cccc(-c2nnc(-c3ccc4c(c3)OCO4)o2)c1	BRCA1 expr up 2.5µM
C[C@@H](C(=O)NCc1ccco1)N1C(=O)N2CCc3c([nH]c4ccccc34)[C@@]2(C)C1=O	GLP-1R inv ag inconclusive
CCOC(=O)c1c(-c2ccccc2)csc1NC(=O)CCN1CCOCC1	Mito fusion yeast 11µM, GLP-1R inv ag inconclusive
CCOc1ccccc1NC(=O)CCCc1nc2ccccc2c(=O)[nH]1	HEK293 tox inconclusive
COc1ccc(OC)c(S(=O)(=O)N(C)CC(=O)N2CCN(c3cccc(Cl)c3)CC2)c1	GLP-1R inv ag inconclusive
CC(C(=O)Nc1ccc2c(c1)OCO2)N(c1ccc(Cl)cc1)S(C)(=O)=O (centres undefined)	GLP-1R inv ag 10µM
Cc1ccc2nc(-c3ccccc3)c(Cc3ccccc3C(F)(F)F)n2c1	BRCA1 expr up 2.51µM, GLP-1R inv ag inconclusive (no result: Mito fusion yeast)
Cc1ccc(-n2nnc(-c3nccs3)n2)cc1	BRCA1 expr up inconclusive, GLP-1R inv ag 2.8µM
O=C(COc1ccc(S(=O)(=O)NC2CCCCC2)cc1)NC1CCCCC1	GLP-1R inv ag inconclusive
Cc1ccn2c(Cc3ccccc3)c(-c3ccccc3)nc2c1	BRCA1 expr up 12.6µM (no result: Mito fusion yeast)
COc1cc(C)ccc1NC(=O)c1ccc(S(=O)(=O)N2CCOCC2)cc1	none
Cc1cc2nc(C)n(CCCNC(=O)Nc3ccc(F)cc3)c2cc1C	GLP-1R inv ag 10µM
Cc1ccc(Cl)cc1N1CCN(C(=O)COc2ccc3c(c2)CCC3)CC1	GLP-1R inv ag 10µM
CCCc1nc2c3ccccc3ccn2c1Cc1ccccc1	BRCA1 expr up 11µM, GLP-1R inv ag inconclusive (no result: Mito fusion yeast)
Cc1ccc(NC(=O)CSc2nnc(Cc3csc(C)n3)o2)cc1	none
